PfHsp90 yeast 2: reduces growth (ATP signal) of yeast expressing P. falciparum Hsp90. 0.32% of 310,000 active. inhibition, % at 9.4 µM. AID 504621. S. cerevisiae expressing PfHsp90, BacTiter-Glo ATP, 48 h; yeast lacking PDR1 and PDR3 efflux regulators;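 active = every replicate shows inhibition above about 80%, whatever the replicate mean, limit read from the data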
TIM10 inh: growth inhibitors of TIM10 yeast strain; inhibition, % at 10 µM; 1.4% of 330,000 active; S. cerevisiae TIM10 strain growth, BacTiter-Glo luminescence, 24 h;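 active = inhibition of 40% or more at the single tested concentration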;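 note: wild-type TIM10 isogenic control strain grown at permissive 25 °C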
NLRP3 yeast inh: NALP3 inhibition in yeast | Yeast reconstituted NLRP3/ASC/caspase-1, beta-gal luminescence, 24 h | inhibition, % at 10 µM | 0.39% of 330,000 active;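 active = inhibition of 50% or more; inactive = inhibition below 50%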
NALP1 yeast inh: inhibitors of NALP1 inflammasome in yeast | S. cerevisiae NALP1/ASC/caspase-1 growth, X-gal OD620, 72 h | inhibition, % at 10 µM | 0.61% of 280,000 active; in the data active = inhibition mostly above about 24%, no sharp cut-off; inactive = mostly below about 32%
tim23-1 inh: growth inhibitors of tim23-1 mutant yeast; S. cerevisiae tim23-1 growth, BacTiter-Glo luminescence, 24 h; inhibition, % at 20 µM; 1.3% of 330,000 active;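 active = growth inhibition of the mutant yeast at or above 50%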;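 note: temperature-sensitive mutant grown at 25 °C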
tim10-1 inh: growth inhibitors of tim10-1 mutant yeast | AID 463190 | 2.2% of 330,000 active | inhibition, % at 20 µM | S. cerevisiae tim10-1 ts strain growth, BacTiter-Glo, 24 h;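 active = inhibition of at least 40%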;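 note: mutant grown at 25 °C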
TIM10 conf: confirmation of TIM10 yeast growth inhibitors; shares compounds with TIM10 inh; S. cerevisiae tim10 strain growth, BacTiter-Glo luminescence, 24 h; inhibition, % at 10 µM; 63% of 4,600 active;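 active = inhibition of yeast growth at or above a set limit in either of two replicates at 10 µM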; note: this counterscreen used the strain with wild-type TIM10
A number is an active result; i = inactive; nt = no result shown. The list is not random: actives were taken first. Their share in the collection is about 4.1%.

SMILES | PfHsp90 yeast 2 | TIM10 inh | NLRP3 yeast inh | NALP1 yeast inh | tim23-1 inh | tim10-1 inh | TIM10 conf
Cc1ccc(S(=O)(=O)Nc2cccc(-n3cnnn3)c2)cc1C | i | i | i | i | i | i | nt
O=c1cn[nH]c2ccc(Br)cc12 | i | nt | nt | nt | nt | nt | nt
COC(=O)c1ccc(C(=O)N(Cc2ccccc2)c2ccccc2)cc1 | i | 46.3 | i | i | i | i | i
OCC(Cc1ccccc1)Nc1c2ccccc2nc2ccccc12 (stereo not given) | i | 56.4 | i | i | i | i | i
CCCn1c(=O)c(C(=O)NNC(=O)c2ccc(Cl)cc2Cl)c(O)c2ccccc21 | i | i | i | i | i | i | nt
CCOc1ccc(Nc2cc(C)c3ccccc3n2)cc1 | i | i | i | i | i | i | nt
S=c1nc(-c2sccc2OCc2ccc(Cl)cc2Cl)[nH][nH]1 | i | 40.6 | i | i | i | i | 29.2
Cc1cccc(NC(=S)N/N=C(\c2ccccc2)C(C)C)c1 | i | 54 | i | i | i | i | 40
COc1ccc2sc(-c3ccc(SC)cc3)c(-c3ccc(O)cc3)c2c1 | i | i | i | nt | i | i | nt
c1cc(-c2nnc3sc(C4CCCCC4)nn23)ccn1 | i | 41 | i | i | i | i | i
Cc1ccc(-n2nnnc2SCC(=O)c2cc(C)n(-c3cc(C)on3)c2C)cc1 | i | 43 | i | i | i | i | i
COc1ccc(/C=N/Nc2nc(Nc3ccccc3)nc(N3CCCCC3)n2)c(OC)c1 | i | 41 | i | i | i | i | i
O=C(NC1=NCCS1)c1cc(-c2cccc(Br)c2)nc2ccccc12 | i | 43.3 | i | i | i | i | i
COc1cccc(-c2cc(=O)c3cc(NC(=O)c4ccc(N(C)C)cc4)ccc3[nH]2)c1 | nt | 66.6 | i | i | i | i | i
Oc1[nH]c2ccccc2c1N=Nc1nc(Nc2ccccc2)nc(N2CCOCC2)n1 | i | i | i | nt | i | i | nt
C=CCn1c(SCC(=O)Nc2nncs2)nnc1-c1ccco1 | i | i | i | i | i | i | nt
CCN(CC)C(=O)Nc1ccc(Br)cc1 | nt | i | i | i | i | i | nt
CC(C)N(Cc1nc(-c2ccccc2)no1)C(=O)C(Cl)(Cl)Cl | nt | 40.9 | i | i | i | i | i
CCn1c(N2CCN(S(=O)(=O)c3ccc(F)cc3)CC2)nc2ccccc21 | i | i | i | i | i | i | nt
Cc1[nH]c2ccccc2c1/C=N/Nc1nc(Nc2ccccc2)nc(N2CCOCC2)n1 | i | 52 | i | i | i | i | 35
COc1ccccc1C(=O)Nc1ccc2c(c1)CN(Cc1cnc(C)s1)CC2 | i | i | i | i | i | i | nt
Oc1cccc(Nc2nc(O)c(/C=C3\C=Nc4ccccc43)s2)c1 | i | i | i | i | i | i | nt
O=C(Nc1nc(-c2ccccc2)cs1)C1COc2ccccc2O1 (stereo not given) | i | 41.1 | i | i | i | i | 34.9
O=C(NCc1ccc(Cl)cc1)c1ccc(Br)o1 | i | 67.8 | i | i | i | i | i
CCC1(CC)Cc2ccccc2-c2nc(NCCO)[nH]c(=O)c21 | i | i | i | i | i | i | nt
SMILES | PfHsp90 yeast 2 | TIM10 inh | NLRP3 yeast inh | NALP1 yeast inh | tim23-1 inh | tim10-1 inh | TIM10 conf
COC(=O)CCS(=O)(=O)c1nc(-c2ccccc2)cc(C(F)(F)F)n1 | i | 45.0 | i | i | i | i | 31.3
Cc1ccc(Nc2nc(-c3sc(C)nc3C)cs2)cc1 | i | 46 | i | i | i | i | 49
CC(C)OC(=O)C(=O)NNc1ccccc1 | i | i | i | i | i | i | nt
CC(C)OC(=O)c1cccnc1SCC(=O)N(C)c1ccccc1 | nt | i | i | i | i | i | nt
S=c1[nH]nc(-c2cccc(Cl)c2)n1Cc1ccccc1 | i | i | i | i | i | i | nt
O=C1[C@H]2C(c3ccccc3)=NN(c3ccccc3)[C@H]2C(=O)N1c1ccccc1 | i | 49 | i | i | i | i | 46
NC(=S)N/N=C/c1ccc2ccccc2c1 | i | 40 | i | i | i | i | i

Compound activity deposited in PubChem BioAssay by several laboratories.
